Rows were chosen to be rich in hits. Some 8.1% of all compounds tested hit in one or more screens of this group.
NOMO-1 viab: STK33 inhibitor candidate reducing NOMO-1 cell viability. NOMO-1 AML viability, CellTiter-Glo luminescence, 72 h. inhibition, % (test concentration not listed). hit rate 7.5% among 37,000. AID 2330; in the data active = inhibition above about 80%
Shh pathway inh: blocks Sonic Hedgehog signaling. Shh-LIGHT2 Gli-luciferase reporter, 30 h. inhibition, % (concentration not given with the values). hit rate 2.1% among 22,000. AID 2313;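 active = mean inhibition across valid replicates above about 65%, limit read from the data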;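 also: pathway switched on by Shh-conditioned medium diluted 1 in 25 in low serum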
MITF inhib: MITF inhibition; TRPM1 promoter luciferase, luminescence, 24 h; inhibition, % (concentration not given with the values); hit rate 0.28% among 37,000; AID 2240; in the data active = inhibition above about 85%;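 also: human melanocyte line stably carrying TRPM1 promoter luciferase reporter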
PD-1 reverse act: activators reversing PD-1 mediated T-cell inhibition | primary human CD4 T cells, PD-L1 beads, CellTiter-Glo 96 h | activation, % (test concentration not listed) | 29,000 tested, under 10 active | AID 2316; call rule not given here;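 also: 0% = median vehicle wells and 100% = positive control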
Starred values were filed as active, the others as inactive; ? = inconclusive; · = not tested or not shown.

SMILES | NOMO-1 viab | Shh pathway inh | MITF inhib | PD-1 reverse act
COc1ccc(CN(C)C[C@H]2Oc3c(NC(=O)Nc4c(C)noc4C)cccc3C(=O)N([C@@H](C)CO)C[C@H]2C)cc1 | 23 | -45 | 0 | 0
CC(C)NS(=O)(=O)c1ccc(OCC(=O)O)cc1 | -5 | · | -5 | 2
COc1ccc(S(=O)(=O)Nc2ccc3c(c2)C(=O)N([C@@H](C)CO)C[C@H](C)[C@H](CN(C)C(=O)Nc2ccccc2)O3)cc1 | 4 | · | -8 | 0
C[C@H](CO)N1C[C@H](C)[C@H](CN(C)Cc2ccc(Oc3ccccc3)cc2)Oc2ccc(NC(=O)Nc3ccc(C(F)(F)F)cc3)cc2C1=O | 114* | · | 24 | -12
Cc1ccc(S(=O)(=O)N(C)C[C@H]2Oc3c(NC(=O)Nc4ccc(C(F)(F)F)cc4)cccc3C(=O)N([C@H](C)CO)C[C@@H]2C)cc1 | 59 | -15 | 11 | ·
OC(c1cc(C(F)(F)F)nc2c(C(F)(F)F)cccc12)C1CCCCN1 (stereo unspecified) | 129* | 12 | 4 | -7
COc1ccc(C(Nc2cccc(C)n2)c2ccc3ccc(C)nc3c2O)c(OC)c1OC (stereo unspecified) | 96* | · | 11 | -13
C[C@@H]1CN([C@H](C)CO)C(=O)c2cccc(NC(=O)c3nc4ccccc4s3)c2O[C@@H]1CN(C)S(=O)(=O)c1ccc(Cl)cc1 | 65 | 33 | 5 | -2
C[C@H](CO)N1C[C@H](C)[C@@H](CN(C)Cc2ccncc2)Oc2ccc(NC(=O)Nc3ccc(C(F)(F)F)cc3)cc2C1=O | 20 | -5 | -42 | ·
O=C(CSc1ccccn1)N1CCN(S(=O)(=O)c2ccccc2)C1 | 26 | -35 | 2 | 2
NNC(=O)Cn1c2ccccc2c2ccccc21 | 100* | · | 3 | -3
C[C@H](CO)N1C[C@H](C)[C@H](CN(C)Cc2ccc(Oc3ccccc3)cc2)Oc2ccc(NS(=O)(=O)c3ccc(Cl)cc3)cc2CC1=O | 116* | -44 | 7 | 1
Cc1cc(C)c(S(=O)(=O)NCC(=O)Nc2ccc(C(C)C)cc2)c(C)c1 | 95* | · | 6 | -6
C[C@@H]1CN([C@@H](C)CO)C(=O)Cc2cc(NS(=O)(=O)c3cccs3)ccc2O[C@@H]1CN(C)Cc1ccc(Oc2ccccc2)cc1 | 97* | 39 | 26 | -3
Cc1csc2sc(C=NCc3cccs3)c(C)c12 | 122* | -4 | -6 | -4
CCCCCC[C@H](O)/C=C/CC1C(=O)CC[C@H](O)C1=O (stereo partly specified) | 2 | -33 | -11 | -1
N#Cc1ccccc1NC(=O)CSc1ccccn1 | 27 | -24 | -28 | 0
C[C@H]1CN([C@@H](C)CO)C(=O)c2cccc(NC(=O)CCCCCC(=O)Nc3ccccc3N)c2O[C@H]1CN(C)Cc1ccc(Cl)c(Cl)c1 | 120* | · | 47 | 0
Cc1ccc(CN2C(=O)C(O)(CC(=O)c3cccc(N)c3)c3cc(Cl)ccc32)cc1 (stereo unspecified) | 133* | · | 52 | -2
Cc1noc(C)c1NC(=O)N(C)C[C@@H]1Oc2ccc(NC(=O)Cc3cn(C)c4ccccc34)cc2CC(=O)N([C@H](C)CO)C[C@@H]1C | -9 | 4 | -11 | 0
O=Nc1c(O)n(CC(=O)Nc2ccccc2)c2ccccc12 | 16 | -38 | -23 | 0
C[C@H](CO)N1C[C@H](C)[C@H](CN(C)Cc2ccc(C(=O)Nc3ccccc3N)cc2)Oc2ccc(NS(=O)(=O)c3cccs3)cc2C1=O | 109* | · | 24 | -2
CCNS(=O)(=O)c1ccc(-c2oc3cc(S(=O)(=O)NCC)ccc3c2Cl)cc1 | 50 | 32 | 18 | 0
Cc1ccc(S(=O)(=O)Nc2cccc3c2O[C@@H](CN(C)Cc2ccc(C(=O)Nc4ccccc4N)cc2)[C@H](C)CN([C@@H](C)CO)C3=O)cc1 | ? | · | 5 | 1
O=C(Nc1cccc([N+](=O)[O-])c1)Nc1nn(Cc2c(F)cccc2Cl)cc1Br | 59 | · | -7 | 0
CCN1/C(=C/C2=CC(=O)CC(C)(C)C2)Sc2ccccc21 | 113* | 82* | 49 | -1
COc1ccc(NC(=O)Nc2cccc3c2O[C@H](CN(C)Cc2ccc(C(=O)Nc4ccccc4N)cc2)[C@@H](C)CN([C@@H](C)CO)C3=O)cc1 | 128* | · | 2 | -4
C/C=C(\CO)C(=O)O[C@H]1[C@H](O)[C@@H](C(=O)OC)O[C@@H]2C[C@H]3OC(n4cnc5c(N)ncnc54)[C@H](OC)[C@H]3O[C@]21O (stereo partly specified) | 12 | -14 | -10 | 3
C[C@@H]1CN([C@H](C)CO)C(=O)Cc2cc(NS(=O)(=O)c3ccc(Cl)cc3)ccc2O[C@H]1CN(C)Cc1ccc(Oc2ccccc2)cc1 | 112* | 35 | 14 | -2

Screens deposited in PubChem by Broad Institute.
